PubChem BioAssay AID881 (National Center for Advancing Translational Sciences (NCATS), 2007)
Out of some 110,000 compounds screened, about 610 (0.55%) were called active. A call without a number means that no potency is given here. Inconclusive results (about 3%) are left out. Calls come from the whole dose curve; as a rule, active = well fitted inhibition curve with a large enough effect; inconclusive = small, poorly fitted or top-dose-only effect; inactive = no such curve, though single readings can be large or run the other way. Many of the other results were omitted from the sample, so actives are more common in it than they were.

What follows are compounds tested against Polyunsaturated fatty acid lipoxygenase ALOX15B (Homo sapiens) (UniProt O15296) (assay: qHTS Assay for Inhibitors of 15-hLO-2 (15-human lipoxygenase 2)). Details: purified 15hLO-2, xylenol orange hydroperoxide absorbance; series mostly up to 0.0915 µM.
Sequence of Polyunsaturated fatty acid lipoxygenase ALOX15B (Homo sapiens) (O15296 whole entry, looked up): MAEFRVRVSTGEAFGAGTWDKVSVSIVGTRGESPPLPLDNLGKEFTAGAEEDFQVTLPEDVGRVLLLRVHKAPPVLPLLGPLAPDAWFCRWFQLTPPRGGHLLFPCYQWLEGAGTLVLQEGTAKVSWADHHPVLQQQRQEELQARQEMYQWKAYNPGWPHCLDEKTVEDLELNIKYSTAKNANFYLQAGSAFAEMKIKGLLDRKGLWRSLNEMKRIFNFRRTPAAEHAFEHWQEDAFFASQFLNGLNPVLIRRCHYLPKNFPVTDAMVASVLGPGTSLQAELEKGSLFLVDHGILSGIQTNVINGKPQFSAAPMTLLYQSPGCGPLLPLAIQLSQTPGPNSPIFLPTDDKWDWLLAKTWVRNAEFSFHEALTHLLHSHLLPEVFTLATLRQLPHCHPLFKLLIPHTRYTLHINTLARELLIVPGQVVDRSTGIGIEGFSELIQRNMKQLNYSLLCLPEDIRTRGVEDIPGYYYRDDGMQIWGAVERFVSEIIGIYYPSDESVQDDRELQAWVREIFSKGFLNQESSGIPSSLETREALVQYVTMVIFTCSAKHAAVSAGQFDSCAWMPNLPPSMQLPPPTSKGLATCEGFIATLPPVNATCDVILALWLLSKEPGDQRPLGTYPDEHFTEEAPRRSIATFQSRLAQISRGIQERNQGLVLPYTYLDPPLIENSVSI
Source text: Assay Overview: NIH Molecular Libraries Screening Centers Network [MLSCN] NIH Chemical Genomics Center [NCGC] MLSCN Grant: MH081283-01A1 PI Name: Holman, T.R., University of California, Santa Cruz Human lipoxygenase 15hLO-2 is a member of the closely related lipoxygenase family of enzymes which catalyze the site-specific oxidation of arachidonic acid to various hormone precursor molecules and as such is a candidate for drug development in a variety of disease areas, such as cancer and inflammation. Inhibition of 15hLO-2 activity was screened by utilizing arachidonic acid as a substrate. The extent of hydroperoxide product formation was measured by a secondary chromogenic reaction in which xylenol orange (XO, Sigma-Aldrich, cat. number 39,818-7) reacts with the ferric ions produced from the reaction between the hydroperoxide and ferrous ions. The Fe(III)-XO complex is characterized with red-shifted absorbance at 560 nm. A purified preparation of human 15hLO-2 was supplied by Professor Ted Holman, University of California, Santa Cruz.
Assay Protocol: Buffer: 25 mM Hepes pH 7.5, 0.01% Triton X-100. Reagents/Controls: Buffer in columns 3 and 4 as negative control (no enzyme). Substrate solution: 45 uM arachidonic acid (Sigma-Aldrich, St. Louis, MO) final concentration dispensed throughout the plate. Enzyme: 50 nM 15hLO-2 final concentration in columns 1, 2, 5-48. Column 1 is neutral (100% activity). Column 2 contained pin-transferred titration of NDGA (nordihidroguaiaretic acid, Sigma-Aldrich, N 5023, top concentration 10 mM in DMSO, then 1:2 dilution in duplicate). (Dilution factor: 23 nL into 4 uL.) Chromogenic detection reagent (divalent iron/xylenol orange, Fe-XO): 200 uM xylenol orange plus 300 uM ferrous ammonium sulfate prepared freshly in 50 mM sulfuric acid. Assay Steps: Three uL of enzyme were dispensed to 1536-well Greiner black clear bottom plates. Compounds and controls (23 nL) were transferred via Kalypsys PinTool. The plates were incubated for 15 min at room temperature, and then 1 uL of substrate solution was added to start the reaction. After room temperature incubation for 90 minutes, 4 uL of Fe-XO solution was added to each well followed by a short spin (1000 rpm, 15 sec) and the plates were then incubated for 30 min. The absorbance at 405 and 573 nm were measured using ViewLux (Perkin-Elmer) High-throughput CCD imager and absorbance protocol settings. The 573-to-405 absorbance ratio was used to compute reaction progress.
Note: nearly all actives have a fitted effect of over 60% in size.
Potency is the fitted concentration of half-maximal effect.

Row | SMILES | Potency
1 | Clc1ccc(C(c2ccc(Cl)cc2)n2cc[n+](C[C@@H](OCc3ccc(Cl)cc3Cl)c3ccc(Cl)cc3Cl)c2)cc1 | 25.1 µM (active)
2 | COc1ccccc1-c1[se]c2ccccc2c1I | inactive
3 | CC(C)CC(C)Nc1ccc(Nc2ccccc2)cc1 (stereo not given) | 1.58 µM (active)
4 | COC(=O)c1ccc2[se]c(CC3CCCCC3)c(I)c2c1 | inactive
5 | CC(C)(O)c1[se]c2ccccc2c1I | inactive
6 | CC(=O)NC(=O)NC(C)Cc1ccccc1 (stereo not given) | inactive
7 | CCCCCCCCc1[se]c2ccccc2c1Br | inactive
8 | CN(C)[C@@H]1C(=O)C(C(N)=O)=C(O)[C@@]2(O)C(=O)C3=C(O)c4c(O)cccc4[C@@](C)(O)C3CC12 (stereo not given in full) | inactive
9 | N#CC(C#N)=Cc1cc(O)c(O)c([N+](=O)[O-])c1 | inactive
10 | CC(C)(O/N=C(\C(=O)N[C@@H]1C(=O)N2C(C(=O)[O-])=C(C[n+]3ccccc3)CS[C@@H]12)c1csc(N)n1)C(=O)O | inactive
